# “And” between values parts separate entries of the source, which are not always exact repeats. Identical values can stand only once. Inconclusive results are not listed. Entries that show only a call come without a potency. The source made the active and inactive calls. Unless noted, the call rests on the fitted dose curve.
# Tests used:
# [1] = molecular target: Estrogen receptor (Homo sapiens) (UniProt P03372); test: qHTS assay for small molecule agonists of estrogen receptor alpha signaling (AID 588514); further: nearly all actives have a fitted effect of over 70% in size; further: potency means the concentration at half of the fitted maximal effect
# Sequence of Estrogen receptor (Homo sapiens) (P03372 whole entry, looked up): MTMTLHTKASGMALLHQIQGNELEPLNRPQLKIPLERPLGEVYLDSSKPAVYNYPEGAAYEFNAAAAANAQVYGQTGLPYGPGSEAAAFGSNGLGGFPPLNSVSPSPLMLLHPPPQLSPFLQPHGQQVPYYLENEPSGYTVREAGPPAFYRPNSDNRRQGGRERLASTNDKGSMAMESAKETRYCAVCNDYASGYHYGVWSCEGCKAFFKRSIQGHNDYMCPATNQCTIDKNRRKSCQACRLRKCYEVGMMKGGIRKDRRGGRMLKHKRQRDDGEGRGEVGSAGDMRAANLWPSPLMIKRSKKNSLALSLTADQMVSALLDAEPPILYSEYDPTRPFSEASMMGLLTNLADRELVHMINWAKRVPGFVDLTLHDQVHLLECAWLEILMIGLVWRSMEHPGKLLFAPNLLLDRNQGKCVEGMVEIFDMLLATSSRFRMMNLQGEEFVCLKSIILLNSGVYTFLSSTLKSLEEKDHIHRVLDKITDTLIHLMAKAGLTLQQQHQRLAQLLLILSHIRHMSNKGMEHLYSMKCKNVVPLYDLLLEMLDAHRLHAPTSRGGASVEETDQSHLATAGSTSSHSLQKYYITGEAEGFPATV
# In short: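 ER-alpha-UAS-bla GripTite HEK 293 cells in medium with 2% charcoal/dextran-treated FBS were treated with compound titrations at 37 C for 18 hrs; beta-lactamase reporter read by CCF4 fluorescence after 2 hrs at RT.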
# [2] = molecular target: Glucocorticoid receptor (Homo sapiens) (UniProt P04150); test: qHTS assay for small molecule agonists of glucocorticoid receptor signaling (AID 588532; active means well fitted curve in the direction sought with a large enough effect in the signal ratio, with a control signal flat; the % refers to the signal ratio); details: HeLa MMTV-bla, beta-lactamase ratio, agonist, 18 h; stronger effect = higher value; percent of dexamethasone control, DMSO zero
# Sequence of Glucocorticoid receptor (Homo sapiens) (P04150 whole entry, looked up): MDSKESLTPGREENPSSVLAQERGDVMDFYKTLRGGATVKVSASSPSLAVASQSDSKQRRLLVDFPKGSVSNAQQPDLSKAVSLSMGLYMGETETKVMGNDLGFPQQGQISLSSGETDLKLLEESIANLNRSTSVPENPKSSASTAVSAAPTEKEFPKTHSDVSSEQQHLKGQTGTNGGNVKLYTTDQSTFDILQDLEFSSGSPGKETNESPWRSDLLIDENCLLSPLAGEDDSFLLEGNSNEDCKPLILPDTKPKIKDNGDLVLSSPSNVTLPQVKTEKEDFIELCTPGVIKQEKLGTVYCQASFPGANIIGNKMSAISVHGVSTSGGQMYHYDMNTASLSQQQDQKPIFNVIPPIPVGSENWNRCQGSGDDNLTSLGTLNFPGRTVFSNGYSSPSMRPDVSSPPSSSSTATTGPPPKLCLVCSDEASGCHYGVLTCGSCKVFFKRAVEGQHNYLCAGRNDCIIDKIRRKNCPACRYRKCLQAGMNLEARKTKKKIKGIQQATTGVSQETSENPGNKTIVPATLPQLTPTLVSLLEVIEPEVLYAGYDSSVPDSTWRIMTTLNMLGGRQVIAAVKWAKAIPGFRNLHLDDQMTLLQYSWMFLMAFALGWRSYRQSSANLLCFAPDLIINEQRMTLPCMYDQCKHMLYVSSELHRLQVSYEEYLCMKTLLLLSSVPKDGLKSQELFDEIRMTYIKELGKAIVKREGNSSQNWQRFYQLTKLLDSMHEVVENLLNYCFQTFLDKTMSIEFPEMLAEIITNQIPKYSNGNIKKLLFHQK
# In short: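 HeLa GRE-bla reporter cells; 18 h compound exposure at 37 C; 2 h CCF4 loading at room temperature; fluorescence at 460 and 530 nm; EC50 by Hill equation.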
# [3] = molecular target: Glucocorticoid receptor (Homo sapiens) (UniProt P04150); test: qHTS assay for small molecule antagonists of glucocorticoid receptor signaling (AID 588533; active means well fitted inhibition curve with a large enough effect in the signal ratio, with a control signal flat, not every such curve was filed as active; the % refers to the signal ratio;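 further: cells stimulated with 2 nM dexamethasone as agonist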)
# In short: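 Antagonist-mode qHTS: compound titrations added to GRE-bla HeLa cells, then dexamethasone 2 nM final; 18 h, 37 C. CCF4 FRET fluorescence normalized to dexamethasone and DMSO; IC50 from Hill fit.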
# [4] = qHTS assay for small molecule antagonists of peroxisome proliferator-activated receptor delta signaling (AID 588535; active means well fitted inhibition curve with a large enough effect in the signal ratio, with a control signal flat, not every such curve was filed as active; the % refers to the signal ratio;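 on max response: cells co-treated with a PPAR-delta agonist as stimulator during compound exposure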); details: HEK293T PPARd-UAS-bla, beta-lactamase FRET ratio, 18 h; 460 nm channel
# In short: (§1)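 Cells were seeded at 4000 per well in assay medium containing 2% charcoal/dextran FBS and held 5 hrs at 37 C. Compounds were then added for 18 hrs. CCF4 substrate was applied for 2 hrs at room temperature before fluorescence reading.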
# [5] = molecular target: Peroxisome proliferator-activated receptor delta (Homo sapiens) (UniProt Q03181); test: as above
# Sequence of Peroxisome proliferator-activated receptor delta (Homo sapiens) (Q03181 whole entry, looked up): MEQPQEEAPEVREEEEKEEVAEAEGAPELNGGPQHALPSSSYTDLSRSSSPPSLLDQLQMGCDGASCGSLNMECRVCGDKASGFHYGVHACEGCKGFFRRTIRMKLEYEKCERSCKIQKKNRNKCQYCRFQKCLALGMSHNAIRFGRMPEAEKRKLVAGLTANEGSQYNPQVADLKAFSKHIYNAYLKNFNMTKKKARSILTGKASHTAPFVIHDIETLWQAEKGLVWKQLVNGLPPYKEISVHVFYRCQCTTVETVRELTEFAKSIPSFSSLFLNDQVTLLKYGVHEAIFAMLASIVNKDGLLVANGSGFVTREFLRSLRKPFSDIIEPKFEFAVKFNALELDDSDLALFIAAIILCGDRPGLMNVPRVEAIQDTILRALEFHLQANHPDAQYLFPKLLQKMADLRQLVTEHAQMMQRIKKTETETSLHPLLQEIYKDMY
# In short: as §1
# [6] = molecular target: Peroxisome proliferator-activated receptor gamma (Homo sapiens) (UniProt P37231); test: qHTS assay for small molecule agonists of peroxisome proliferator-activated receptor gamma signaling (AID 588536; active means well fitted curve in the direction sought with a large enough effect in the signal ratio, with a control signal flat, not every such curve was filed as active; the % refers to the signal ratio)
# Sequence of Peroxisome proliferator-activated receptor gamma (Homo sapiens) (P37231 whole entry, looked up): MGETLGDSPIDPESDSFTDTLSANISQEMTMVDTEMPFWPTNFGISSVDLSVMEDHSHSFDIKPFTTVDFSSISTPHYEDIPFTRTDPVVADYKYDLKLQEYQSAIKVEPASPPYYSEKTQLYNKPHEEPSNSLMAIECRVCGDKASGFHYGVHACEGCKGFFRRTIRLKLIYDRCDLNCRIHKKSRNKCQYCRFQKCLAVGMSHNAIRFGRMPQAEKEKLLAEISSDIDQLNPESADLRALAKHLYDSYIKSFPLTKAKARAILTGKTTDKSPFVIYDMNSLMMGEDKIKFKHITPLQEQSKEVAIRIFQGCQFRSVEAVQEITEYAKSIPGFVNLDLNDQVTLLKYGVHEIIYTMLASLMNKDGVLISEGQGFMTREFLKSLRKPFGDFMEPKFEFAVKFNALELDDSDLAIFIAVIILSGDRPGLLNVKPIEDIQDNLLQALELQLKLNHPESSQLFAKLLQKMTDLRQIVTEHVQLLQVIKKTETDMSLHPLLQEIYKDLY
# In short: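 Ratiometric blue/green fluorescence (405 nm excitation; 460 and 530 nm emission) from CCF4-loaded HEK293 reporter cells serves as signal. Exposure to test compounds lasts 16 h at 37 C in medium containing 1% charcoal/dextran-treated serum.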
# [7] = molecular target: Peroxisome proliferator-activated receptor gamma (Homo sapiens) (UniProt P37231); test: qHTS assay for small molecule antagonists of peroxisome proliferator-activated receptor gamma signaling (AID 588537; active means well fitted inhibition curve with a large enough effect in the signal ratio, with a control signal flat, not every such curve was filed as active; the % refers to the signal ratio;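 further: reporter cells co-stimulated with 50 nM rosiglitazone agonist during compound treatment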)
# In short: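 Step one: plate 3000 HEK293 UAS-bla cells per well in medium with 1% stripped serum and hold 6-6.5 h at 37 C. Step two: add compound and 50 nM agonist for 16 h. Step three: CCF4 loading, fluorescence read.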
# [8] = molecular target: Vitamin D3 receptor (Homo sapiens) (UniProt P11473); test: qHTS assay for small molecule agonists of vitamin D receptor signaling (AID 588543)
# Sequence of Vitamin D3 receptor (Homo sapiens) (P11473 whole entry, looked up): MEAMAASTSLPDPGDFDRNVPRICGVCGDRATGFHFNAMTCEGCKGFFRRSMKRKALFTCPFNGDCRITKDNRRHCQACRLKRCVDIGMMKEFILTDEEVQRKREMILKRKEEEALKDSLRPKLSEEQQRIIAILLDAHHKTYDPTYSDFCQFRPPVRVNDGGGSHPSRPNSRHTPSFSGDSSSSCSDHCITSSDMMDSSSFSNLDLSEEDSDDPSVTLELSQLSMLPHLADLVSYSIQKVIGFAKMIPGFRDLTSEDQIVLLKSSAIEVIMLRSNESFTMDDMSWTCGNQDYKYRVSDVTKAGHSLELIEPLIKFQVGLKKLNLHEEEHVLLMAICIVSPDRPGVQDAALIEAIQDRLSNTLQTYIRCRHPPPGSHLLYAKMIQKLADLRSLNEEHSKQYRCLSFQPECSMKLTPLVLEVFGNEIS
# In short: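 Measured: β-lactamase reporter activity (CCF4, 405 nm excitation, 460/530 nm emission) in HEK293T VDR-UAS-bla cells after 16 h compound exposure at 37 °C. Normalization against 50 nM 1α,25-dihydroxyvitamin D3 and DMSO; Hill-fit EC50.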
# [9] = molecular target: Ubiquitin carboxyl-terminal hydrolase 1 (Homo sapiens) (UniProt O94782); test: Inhibitors of USP1/UAF1: Pilot qHTS (AID 504865; active means well fitted inhibition curve with a large enough effect;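 further: rhodamine fluorescence freed from ubiquitin-rhodamine substrate followed over time; top concentration of the series differs between compounds; nearly all actives have a fitted effect of over 35% in size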)
# Sequence of Ubiquitin carboxyl-terminal hydrolase 1 (Homo sapiens) (O94782 whole entry, looked up): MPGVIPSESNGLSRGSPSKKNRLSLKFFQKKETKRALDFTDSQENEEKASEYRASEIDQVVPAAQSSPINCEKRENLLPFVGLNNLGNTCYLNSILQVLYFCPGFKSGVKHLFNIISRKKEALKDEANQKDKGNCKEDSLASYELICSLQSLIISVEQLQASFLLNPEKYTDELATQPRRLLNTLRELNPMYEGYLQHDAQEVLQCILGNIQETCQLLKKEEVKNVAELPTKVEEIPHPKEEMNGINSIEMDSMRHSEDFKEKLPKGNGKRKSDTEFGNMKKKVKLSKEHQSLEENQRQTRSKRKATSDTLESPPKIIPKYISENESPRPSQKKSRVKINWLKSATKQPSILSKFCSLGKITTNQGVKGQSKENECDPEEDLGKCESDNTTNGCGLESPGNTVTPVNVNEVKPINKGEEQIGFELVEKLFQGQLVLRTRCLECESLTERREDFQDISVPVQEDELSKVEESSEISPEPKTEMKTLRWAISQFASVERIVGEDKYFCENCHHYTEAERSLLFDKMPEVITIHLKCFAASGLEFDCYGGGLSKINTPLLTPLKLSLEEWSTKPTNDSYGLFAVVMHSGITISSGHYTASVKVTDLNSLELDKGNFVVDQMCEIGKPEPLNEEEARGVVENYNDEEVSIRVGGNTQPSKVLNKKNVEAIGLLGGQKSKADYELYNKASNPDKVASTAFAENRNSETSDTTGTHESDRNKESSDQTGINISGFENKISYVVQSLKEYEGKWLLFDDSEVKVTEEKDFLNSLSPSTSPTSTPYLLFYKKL
# In short: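 Enzyme-free wells gave the negative control, while test wells held 1nM USP1/UAF1 preincubated with compound for 15 min at room temperature. Ub-Rho at 150nM final started the reaction, and fluorescence at 480/540 nm was recorded kinetically.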
# [10] = molecular target: Estrogen receptor (Homo sapiens) (UniProt P03372); test: qHTS assay for small molecule antagonists of estrogen receptor alpha signaling (AID 588513; active means well fitted curve in the direction sought with a large enough effect in the signal ratio, with a control signal flat, not every such curve was filed as active; the % refers to the signal ratio)
# In short: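 Antagonist-mode qHTS in ER-alpha-UAS-bla HEK 293 cells: compound titration, 0.5nM estradiol for 18 h, CCF4 fluorescence, Hill-derived IC50.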
# [11] = molecular target: Bile acid receptor (Homo sapiens) (UniProt Q96RI1); test: qHTS assay for small molecule antagonists of farnesoid X receptor signaling (AID 588526)
# Sequence of Bile acid receptor (Homo sapiens) (Q96RI1 whole entry, looked up): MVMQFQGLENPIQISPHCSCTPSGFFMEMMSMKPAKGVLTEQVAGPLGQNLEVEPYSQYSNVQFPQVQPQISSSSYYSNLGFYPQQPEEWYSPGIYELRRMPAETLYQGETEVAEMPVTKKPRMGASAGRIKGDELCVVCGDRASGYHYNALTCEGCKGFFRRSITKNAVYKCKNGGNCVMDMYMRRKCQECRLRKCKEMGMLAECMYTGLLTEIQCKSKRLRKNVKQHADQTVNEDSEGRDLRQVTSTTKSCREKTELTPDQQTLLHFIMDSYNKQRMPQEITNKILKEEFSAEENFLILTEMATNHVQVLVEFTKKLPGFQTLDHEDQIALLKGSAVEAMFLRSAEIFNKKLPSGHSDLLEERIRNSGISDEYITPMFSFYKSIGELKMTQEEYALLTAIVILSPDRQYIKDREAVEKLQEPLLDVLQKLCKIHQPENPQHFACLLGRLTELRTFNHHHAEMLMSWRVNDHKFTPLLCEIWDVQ
# In short: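 Antagonist mode: titrated compounds tested against chenodeoxycholic acid stimulation (normalized to 50 uM CDCA and DMSO) in GeneBLAzer HEK293T cells for 16 h. Beta-lactamase read by CCF4 fluorescence; IC50 from Hill fits.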
# [12] = qHTS assay for small molecule agonists of retinoid X receptor alpha signaling (AID 588544); details: HEK293T RXRa-UAS-bla, beta-lactamase reporter, 18 h; 530 nm emission
# [13] = molecular target: Retinoic acid receptor RXR-alpha (Homo sapiens) (UniProt P19793); test: as above
# Sequence of Retinoic acid receptor RXR-alpha (Homo sapiens) (P19793 whole entry, looked up): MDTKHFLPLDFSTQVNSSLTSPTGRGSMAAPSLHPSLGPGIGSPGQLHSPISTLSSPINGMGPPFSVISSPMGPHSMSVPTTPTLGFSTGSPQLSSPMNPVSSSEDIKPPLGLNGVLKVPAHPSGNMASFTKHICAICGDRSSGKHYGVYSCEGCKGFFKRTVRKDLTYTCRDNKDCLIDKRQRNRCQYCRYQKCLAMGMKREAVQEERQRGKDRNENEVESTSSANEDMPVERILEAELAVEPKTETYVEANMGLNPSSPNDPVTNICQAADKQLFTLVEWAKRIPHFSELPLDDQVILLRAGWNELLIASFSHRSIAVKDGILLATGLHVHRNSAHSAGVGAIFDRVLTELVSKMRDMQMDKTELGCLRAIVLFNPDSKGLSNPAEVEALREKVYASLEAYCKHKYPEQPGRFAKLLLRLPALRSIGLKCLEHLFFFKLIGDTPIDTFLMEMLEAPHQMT
# [14] = molecular target: DNA dC->dU-editing enzyme APOBEC-3G (Homo sapiens) (UniProt Q9HC16); test: qHTS for inhibitors of Vif-A3G interactions: Validation (AID 588379; active means well fitted inhibition curve with a large enough effect)
# Sequence of DNA dC->dU-editing enzyme APOBEC-3G (Homo sapiens) (Q9HC16 whole entry, looked up): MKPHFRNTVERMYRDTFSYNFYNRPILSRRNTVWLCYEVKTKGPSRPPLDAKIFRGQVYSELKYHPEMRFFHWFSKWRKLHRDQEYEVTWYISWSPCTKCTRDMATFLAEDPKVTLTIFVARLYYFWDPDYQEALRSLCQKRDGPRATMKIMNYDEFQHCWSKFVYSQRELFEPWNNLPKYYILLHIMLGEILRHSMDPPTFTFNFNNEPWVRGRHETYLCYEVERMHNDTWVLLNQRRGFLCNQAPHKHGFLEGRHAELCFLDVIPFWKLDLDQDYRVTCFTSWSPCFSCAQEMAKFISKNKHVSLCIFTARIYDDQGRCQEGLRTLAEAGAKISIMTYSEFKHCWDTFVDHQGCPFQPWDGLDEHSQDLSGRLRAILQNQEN
# In short: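 HeLa cells stably expressing Vif and A3G-eYFP, 700 cells/well, incubated overnight at 37 deg C, then exposed to compound overnight at 37 deg C. Inhibition of Vif-mediated degradation read as increased yellow fluorescence (Ex 488/Em 500-530) by laser-scanning cytometry.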
# [15] = molecular target: Androgen receptor (Homo sapiens) (UniProt P10275); test: qHTS assay for small molecule agonists of androgen receptor signaling (AID 588515; active means well fitted curve in the direction sought with a large enough effect in the signal ratio, with a control signal flat; the % refers to the signal ratio); details: AR-UAS-bla HEK293, beta-lactamase ratio, agonist 16 h; stronger effect = higher value
# In short: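 EC50 and efficacy came from Hill fits of titrations (up to 92 uM) normalized to 30 nM R1881 as 100% and DMSO as 0%. Compound exposure was 16 h at 37 C on AR-UAS-bla HEK293 cells, with a 405/460/530 nm CCF4 fluorescence read.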
# [16] = molecular target: Androgen receptor (Homo sapiens) (UniProt P10275); test: qHTS assay for small molecule antagonists of androgen receptor signaling (AID 588516; active means well fitted curve in the direction sought with a large enough effect in the signal ratio, with a control signal flat, not every such curve was filed as active; the % refers to the signal ratio)
# In short: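 Compounds tested in titration against 10 nM R1881 in AR-responsive bla reporter HEK 293 cells; CCF4 fluorescence (460/530 nm) after 16 h exposure gave IC50 and efficacy.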
compound,measurement,setting,value
CC(C)CCCCCCc1ccc(O)cc1,Potency,[1],2.51 µM (active)
same,activation,[2],-1.88% (inactive)
same,Potency,[3],inactive
same,max response,[4],-43.1%
same,outcome,[5],inactive
same,outcome,[6],inactive
same,outcome,[7],inactive
same,outcome,[8],inactive
O=c1n(CC2CO2)c(=O)n(CC2CO2)c(=O)n1CC1CO1 (centres undefined),Potency,[9],inactive
same,Potency,[10],inactive
same,activation,[2],-4.93% (inactive)
same,Potency,[3],inactive
same,outcome,[8],inactive
CCCCO,outcome,[11],inactive
same,max response,[4],1.82%
same,outcome,[5],inactive
same,outcome,[6],inactive
same,outcome,[7],inactive
same,outcome,[8],inactive
same,max response,[12],-9.48% and 0.366%
same,outcome,[13],inactive
C[C@H](CCC(=O)O)[C@H]1CC[C@H]2[C@@H]3[C@H](O)C[C@@H]4C[C@H](O)CC[C@]4(C)[C@H]3C[C@H](O)[C@]12C,Potency,[10],inactive
same,Potency,[1],inactive
same,activation,[2],0.114% (inactive)
same,Potency,[3],inactive
same,outcome,[6],inactive
same,max response,[12],9.07%
same,outcome,[13],inactive
CO,Potency,[9],inactive
same,max response,[4],-4.23%
same,outcome,[5],inactive
same,outcome,[6],inactive
same,outcome,[8],inactive
same,max response,[12],-9.41%
same,outcome,[13],inactive
CC/C=C\C/C=C\C/C=C\CCCCCCCC(=O)O,Potency,[10],inactive
same,Potency,[1],inactive
same,outcome,[11],inactive
same,outcome,[8],inactive
N[C@@H](Cc1cc(I)c(Oc2ccc(O)c(I)c2)c(I)c1)C(=O)O,activation,[2],-18.8% (inactive)
same,Potency,[3],inactive
same,max response,[4],53.8%
same,outcome,[5],inactive
same,outcome,[7],inactive
same,outcome,[8],inactive
same,max response,[12],1.66%
same,outcome,[13],inactive
OC[C@H]1O[C@@](CO)(O[C@H]2O[C@H](CO)[C@@H](O)[C@H](O)[C@H]2O)[C@@H](O)[C@@H]1O,Potency,[1],inactive
same,max response,[4],-16.8%
same,outcome,[5],inactive
same,outcome,[6],inactive
same,outcome,[7],inactive
same,max response,[12],-0.27%
same,outcome,[13],inactive
C/C=C/C=C/C(=O)O,Potency,[9],inactive
same,max response,[4],0.118%
same,outcome,[5],inactive
same,outcome,[6],inactive
same,outcome,[8],inactive
same,max response,[12],-7.77%
same,outcome,[13],inactive
CO[C@@H]1[C@H](OC(=O)/C=C/C=C/C=C/C=C/C(=O)O)CC[C@]2(CO2)[C@H]1[C@@]1(C)O[C@@H]1CC=C(C)C,Potency,[1],inactive
same,activation,[2],-1.18% (inactive)
same,Potency,[3],inactive
same,max response,[4],39.3%
same,outcome,[5],inactive
same,outcome,[6],inactive
same,outcome,[7],inactive
same,outcome,[8],inactive
same,max response,[12],11.1%
same,outcome,[13],inactive
[O-][N+](=Nc1ccccc1)c1ccccc1,Potency,[10],inactive
same,Potency,[1],inactive
same,activation,[2],3.15% (inactive)
same,Potency,[3],inactive
same,max response,[4],22.2%
same,outcome,[5],inactive
same,outcome,[6],inactive
same,max response,[12],-6.82%
same,outcome,[13],inactive
O=C1c2ccccc2C(=O)c2c1ccc(O)c2O,outcome,[14],inactive
Cc1ncc[nH]1,Potency,[9],inactive
same,outcome,[11],inactive
same,Potency,[3],inactive
same,max response,[4],34.3%
same,outcome,[5],inactive
same,outcome,[6],inactive
same,outcome,[7],inactive
same,outcome,[8],inactive
same,max response,[12],5.14%
same,outcome,[13],inactive
CC(C)[C@@H]1CC[C@@H](C)C[C@H]1O,activation,[15],9.8% (inactive)
same,outcome,[16],inactive
same,outcome,[11],inactive
same,max response,[4],-3.98%
same,outcome,[5],inactive
same,outcome,[6],inactive
same,outcome,[7],inactive
same,outcome,[8],inactive
same,max response,[12],-16.2%
same,outcome,[13],inactive
C[Si](C)(C)O[Si](C)(C)C,Potency,[9],inactive
same,outcome,[11],inactive
same,max response,[4],8.43%
same,outcome,[5],inactive
same,outcome,[6],inactive
same,outcome,[7],inactive
same,outcome,[8],inactive
same,max response,[12],-7.56%
same,outcome,[13],inactive
O=P(O)(O)O,Potency,[9],inactive
same,outcome,[11],inactive
same,activation,[2],-2.92% (inactive)
same,Potency,[3],inactive
same,outcome,[6],inactive
same,outcome,[7],inactive
same,outcome,[8],inactive
same,max response,[12],-7.11%
same,outcome,[13],inactive
